Laboratory results as given in the supplement of paper PMC6897291.
Where a name gives a salt, the structure may show the parent alone.

System: U-2932
Assay: growth inhibition by drug plus 177Lu-lilotomab satetraxetan (1 - RLU/untreated control) (fraction); higher = stronger inhibition
Details: 10 nM; time (day): 6; 177Lu-lilotomab satetraxetan 1 ug/ml
Procedure, shortened: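 A radiolabelled anti-CD37 antibody conjugate (~600 MBq/mg) was applied for 18 h at 0.5 µg/ml to RIVA and 1 µg/ml to U-2932 cells, with untreated cells run alongside. All cells were washed and seeded at 3,000 cells/well onto library-printed plates at 10/100 nM (RIVA) or 10/1,000 nM (U-2932). Growth inhibition was based on RealTime-Glo luminescence compared with untreated no-drug wells. Daily reads began on day 3 after 1 h at 37°C, with each value being 1 − RLU/mean of the 48 such wells on that plate.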

Compound	growth inhibition by drug plus 177Lu-lilotomab satetraxetan
CNCc1ccc(-c2[nH]c3cc(F)cc4c3c2CCNC4=O)cc1	0.222
O=C(O)c1ccc(-c2c[nH]c3ncc(-c4ccccc4)cc23)cc1C1CCCC1	0.0111
CC(=O)c1c(C)c2cnc(Nc3ccc(N4CCNCC4)cn3)nc2n(C2CCCC2)c1=O	0.0699
CCN(CC)CCCCNc1ncc2cc(-c3cc(OC)cc(OC)c3)c(NC(=O)NC(C)(C)C)nc2n1	0.152
CCC(C)(C)C(=O)O[C@H]1C[C@@H](C)C=C2C=C[C@H](C)[C@H](CC[C@@H]3C[C@@H](O)CC(=O)O3)[C@H]21 [Simvastatin (Zocor)]	0.124
CC[C@H](Nc1ncnc2[nH]cnc12)c1nc2cccc(F)c2c(=O)n1-c1ccccc1	0.0112
CC(C=CC(=O)NO)=CC(C)C(=O)c1ccc(N(C)C)cc1 (stereo unspecified) [Trichostatin A (TSA)]	0.0848
COc1ccc2c3n(c(=NC(=O)c4cccnc4)nc2c1OC)CCN3	0.178
NC(=O)c1ccc(-c2nc(-c3ccccn3)c(-c3ccc4c(c3)OCO4)[nH]2)cc1	0.198
CNC(=O)c1cc(Oc2ccc(NC(=O)Nc3ccc(Cl)c(C(F)(F)F)c3)c(F)c2)ccn1 [Regorafenib (BAY 73-4506)]	0.319
Cc1cnc(Nc2ccc(OCCN3CCCC3)cc2)nc1Nc1cccc(S(=O)(=O)NC(C)(C)C)c1	0.0198
CCOc1ccc(Nc2nc(-c3c(C)nc4ccccn34)cs2)cc1	0.311
CC(C)C[C@H](NC(=O)[C@H](Cc1ccccc1)NC(=O)c1cnccn1)B(O)O [Bortezomib (Velcade)]	0.98
O=C1CN2Cc3c(ccc(Cl)c3Cl)N=C2N1 [Anagrelide]	0.23
Cc1cc(Nc2cc(N3CCN(C)CC3)nc(/C=C/c3ccccc3)n2)n[nH]1	-0.0149
CCc1cc(Nc2nccc(-c3c(-c4ccc(OC)c(C(=O)Nc5c(F)cccc5F)c4)nc4ccccn34)n2)c(OC)cc1N1CCC(N2CCN(S(C)(=O)=O)CC2)CC1	0.0887
O=C1CN2Cc3c(ccc(Cl)c3Cl)N=C2N1 [Anagrelide hydrochloride]	0.272
O=C(NCCCNc1nc(Nc2cccc(NC(=O)N3CCCC3)c2)ncc1I)c1cccs1	0.353
CCC[C@H](NC(=O)/C(C#N)=C/c1cccc(Br)n1)c1ccccc1	0.098

Compound	growth inhibition by drug plus 177Lu-lilotomab satetraxetan
COc1cc2nc(N3CCCN(C)CC3)nc(NC3CCN(Cc4ccccc4)CC3)c2cc1OC	0.207
C#Cc1cccc(Nc2ncnc3cc(OCCOC)c(OCCOC)cc23)c1 [Erlotinib HCl]	0.267
CN(C)c1ccccc1CN1CCCN(Cc2ccccc2N(C)C)C1c1ccncc1	0.0251
COc1cc2c(NC3CCN(C)CC3)nc(N3CCCN(C)CC3)nc2cc1OCCCN(C)C	0.00172
COc1ccc(COc2cc3oc(=O)c4cc(C(C)O)ccc4c3cc2OC)cc1 (stereo unspecified) [Palomid 529]	0.0704
CO[C@@H](C(=O)N1Cc2[nH]nc(NC(=O)c3ccc(N4CCN(C)CC4)cc3)c2C1)c1ccccc1	0.142
Cn1cc(C2=C(c3ccc(Cl)cc3Cl)C(=O)NC2=O)c2ccccc21	-0.0529
CCc1ccc(CCOc2ccc(CC3SC(=O)NC3=O)cc2)nc1 (stereo unspecified) [Pioglitazone (Actos)]	0.114
O=C(O)C1(C(=O)O)CCC1.[NH2-].[NH2-].[Pt+2] [Carboplatin]	0.141
CS(=O)(=O)c1ccc(C(=O)Nc2ccc(Cl)c(-c3ccccn3)c2)c(Cl)c1 [Vismodegib (GDC-0449)]	0.219
OCCn1cc(-c2ccc3c(c2)CC/C3=N\O)c(-c2ccncc2)n1	0.0788
CC[C@@H]1C(=O)N(C)c2cnc(Nc3ccc(C(=O)NC4CCN(C)CC4)cc3OC)nc2N1C1CCCC1	0.941
CC[C@]1(O)C[C@H]2CN(CCc3c([nH]c4ccccc34)[C@@](C(=O)OC)(c3cc4c(cc3OC)N(C=O)[C@H]3[C@@](O)(C(=O)OC)[C@H](OC(C)=O)[C@]5(CC)C=CCN6CC[C@]43[C@@H]65)C2)C1 [Vincristine]	0.982
CC(C)(C)c1ccc(S(=O)(=O)/C=C/C#N)cc1	0.0727
Cc1cn(-c2cc(NC(=O)c3ccc(C)c(Nc4nccc(-c5cccnc5)n4)c3)cc(C(F)(F)F)c2)cn1 [Nilotinib (AMN-107)]	0.0203
CC(C)(C#N)c1cc(Cn2cncn2)cc(C(C)(C)C#N)c1 [Anastrozole]	0.0754
C=CCn1c(=O)c2cnc(Nc3ccc(N4CCN(C)CC4)cc3)nc2n1-c1cccc(C(C)(C)O)n1	0.141
Cn1cnc(N)c2ncnc1-2 [3-Methyladenine]	0.165
CCc1c2c(nc3ccc(OC(=O)N4CCC(N5CCCCC5)CC4)cc13)-c1cc3c(c(=O)n1C2)COC(=O)[C@]3(O)CC [Irinotecan HCl Trihydrate (Campto)]	0.118

Same assay, conditions: 1000 nM; time (day): 3; 177Lu-lilotomab satetraxetan 1 ug/ml

Compound	growth inhibition by drug plus 177Lu-lilotomab satetraxetan
CNCc1ccc(-c2[nH]c3cc(F)cc4c3c2CCNC4=O)cc1	0.0393
O=C(O)c1ccc(-c2c[nH]c3ncc(-c4ccccc4)cc23)cc1C1CCCC1	0.129
CC(=O)c1c(C)c2cnc(Nc3ccc(N4CCNCC4)cn3)nc2n(C2CCCC2)c1=O	-0.111
CCN(CC)CCCCNc1ncc2cc(-c3cc(OC)cc(OC)c3)c(NC(=O)NC(C)(C)C)nc2n1	-0.156
CCC(C)(C)C(=O)O[C@H]1C[C@@H](C)C=C2C=C[C@H](C)[C@H](CC[C@@H]3C[C@@H](O)CC(=O)O3)[C@H]21 [Simvastatin (Zocor)]	-0.0261
CC[C@H](Nc1ncnc2[nH]cnc12)c1nc2cccc(F)c2c(=O)n1-c1ccccc1	0.507
CC(C=CC(=O)NO)=CC(C)C(=O)c1ccc(N(C)C)cc1 (stereo unspecified) [Trichostatin A (TSA)]	0.981
COc1ccc2c3n(c(=NC(=O)c4cccnc4)nc2c1OC)CCN3	0.192
NC(=O)c1ccc(-c2nc(-c3ccccn3)c(-c3ccc4c(c3)OCO4)[nH]2)cc1	0.0479
CNC(=O)c1cc(Oc2ccc(NC(=O)Nc3ccc(Cl)c(C(F)(F)F)c3)c(F)c2)ccn1 [Regorafenib (BAY 73-4506)]	0.269
Cc1cnc(Nc2ccc(OCCN3CCCC3)cc2)nc1Nc1cccc(S(=O)(=O)NC(C)(C)C)c1	0.127
CCOc1ccc(Nc2nc(-c3c(C)nc4ccccn34)cs2)cc1	0.968
CC(C)C[C@H](NC(=O)[C@H](Cc1ccccc1)NC(=O)c1cnccn1)B(O)O [Bortezomib (Velcade)]	0.986
O=C1CN2Cc3c(ccc(Cl)c3Cl)N=C2N1 [Anagrelide]	0.0939
Cc1cc(Nc2cc(N3CCN(C)CC3)nc(/C=C/c3ccccc3)n2)n[nH]1	0.048
CCc1cc(Nc2nccc(-c3c(-c4ccc(OC)c(C(=O)Nc5c(F)cccc5F)c4)nc4ccccn34)n2)c(OC)cc1N1CCC(N2CCN(S(C)(=O)=O)CC2)CC1	-0.153
O=C1CN2Cc3c(ccc(Cl)c3Cl)N=C2N1 [Anagrelide hydrochloride]	0.0494
O=C(NCCCNc1nc(Nc2cccc(NC(=O)N3CCCC3)c2)ncc1I)c1cccs1	0.223
CCC[C@H](NC(=O)/C(C#N)=C/c1cccc(Br)n1)c1ccccc1	0.0285

Compound	growth inhibition by drug plus 177Lu-lilotomab satetraxetan
COc1cc2nc(N3CCCN(C)CC3)nc(NC3CCN(Cc4ccccc4)CC3)c2cc1OC	0.133
C#Cc1cccc(Nc2ncnc3cc(OCCOC)c(OCCOC)cc23)c1 [Erlotinib HCl]	0.712
CN(C)c1ccccc1CN1CCCN(Cc2ccccc2N(C)C)C1c1ccncc1	-0.133
COc1cc2c(NC3CCN(C)CC3)nc(N3CCCN(C)CC3)nc2cc1OCCCN(C)C	-0.0195
COc1ccc(COc2cc3oc(=O)c4cc(C(C)O)ccc4c3cc2OC)cc1 (stereo unspecified) [Palomid 529]	-0.0939
CO[C@@H](C(=O)N1Cc2[nH]nc(NC(=O)c3ccc(N4CCN(C)CC4)cc3)c2C1)c1ccccc1	0.398
Cn1cc(C2=C(c3ccc(Cl)cc3Cl)C(=O)NC2=O)c2ccccc21	0.0138
CCc1ccc(CCOc2ccc(CC3SC(=O)NC3=O)cc2)nc1 (stereo unspecified) [Pioglitazone (Actos)]	-0.102
O=C(O)C1(C(=O)O)CCC1.[NH2-].[NH2-].[Pt+2] [Carboplatin]	0.0161
CS(=O)(=O)c1ccc(C(=O)Nc2ccc(Cl)c(-c3ccccn3)c2)c(Cl)c1 [Vismodegib (GDC-0449)]	0.117
OCCn1cc(-c2ccc3c(c2)CC/C3=N\O)c(-c2ccncc2)n1	-0.118
CC[C@@H]1C(=O)N(C)c2cnc(Nc3ccc(C(=O)NC4CCN(C)CC4)cc3OC)nc2N1C1CCCC1	0.938
CC[C@]1(O)C[C@H]2CN(CCc3c([nH]c4ccccc34)[C@@](C(=O)OC)(c3cc4c(cc3OC)N(C=O)[C@H]3[C@@](O)(C(=O)OC)[C@H](OC(C)=O)[C@]5(CC)C=CCN6CC[C@]43[C@@H]65)C2)C1 [Vincristine]	0.972
CC(C)(C)c1ccc(S(=O)(=O)/C=C/C#N)cc1	0.517
Cc1cn(-c2cc(NC(=O)c3ccc(C)c(Nc4nccc(-c5cccnc5)n4)c3)cc(C(F)(F)F)c2)cn1 [Nilotinib (AMN-107)]	-0.141
CC(C)(C#N)c1cc(Cn2cncn2)cc(C(C)(C)C#N)c1 [Anastrozole]	-0.103
C=CCn1c(=O)c2cnc(Nc3ccc(N4CCN(C)CC4)cc3)nc2n1-c1cccc(C(C)(C)O)n1	0.884
Cn1cnc(N)c2ncnc1-2 [3-Methyladenine]	-0.00331
CCc1c2c(nc3ccc(OC(=O)N4CCC(N5CCCCC5)CC4)cc13)-c1cc3c(c(=O)n1C2)COC(=O)[C@]3(O)CC [Irinotecan HCl Trihydrate (Campto)]	0.839
